# Compound activity (PubChem)
# Rows were chosen to be rich in hits. Some 10% of all compounds tested hit in one or more screens of this group.
# PLK1 PBD block: PLK1 (human) polo-box domain binding inhibition; Plk1 PBD binding of FITC phosphopeptide, fluorescence polarization; Potency, µM, for the others: max response, negative = inhibition, usual class: inhibitors; 360,000 tested, 2.8% active; AID 720504; also: potency is read from the fitted curve at half-maximal effect; series mostly up to about 57 µM; nearly all actives have a fitted effect of over 65% in size
# G9a inh: blocks human histone lysine methyltransferase G9a. G9a H3K9 monomethylation, AlphaScreen, 2 h. Potency, µM (titrated, usually from 102 µM), for the others: at the highest dose activity, negative = inhibition, most hits filed as inhibitors. 350,000 tested, 8.8% active; also: potency is read from the fitted curve at half-maximal effect; nearly all actives have a fitted effect of over 75% in size
# Target sequence (Q96KQ7 913-1193 limits assumed): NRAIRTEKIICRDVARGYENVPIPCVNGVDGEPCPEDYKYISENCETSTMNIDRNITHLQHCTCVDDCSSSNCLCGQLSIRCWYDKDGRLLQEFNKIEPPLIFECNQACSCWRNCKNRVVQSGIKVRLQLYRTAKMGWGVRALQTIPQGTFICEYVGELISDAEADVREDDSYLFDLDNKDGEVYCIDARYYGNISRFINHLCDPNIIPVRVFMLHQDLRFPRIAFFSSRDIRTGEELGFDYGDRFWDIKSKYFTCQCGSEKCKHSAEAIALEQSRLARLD
#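 AlphaScreen detection with an anti-monomethyl H3K9 antibody quantified product after a 2 h room-temperature reaction containing 500 nM biotinylated H3K9 peptide, 20 µM SAM and 20 nM enzyme, which had been preincubated 15 min with compound.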
# VDR inhibitor: inhibitors of human vitamin D receptor. VDR-SRC2-3 peptide fluorescence polarization, 2 h. Potency, µM, for the others: max response, negative = inhibition, usual class: inhibitors. 400,000 tested, 0.93% active. AID 504847; also: potency is read from the fitted curve at half-maximal effect
# Target sequence (P11473 whole entry, looked up): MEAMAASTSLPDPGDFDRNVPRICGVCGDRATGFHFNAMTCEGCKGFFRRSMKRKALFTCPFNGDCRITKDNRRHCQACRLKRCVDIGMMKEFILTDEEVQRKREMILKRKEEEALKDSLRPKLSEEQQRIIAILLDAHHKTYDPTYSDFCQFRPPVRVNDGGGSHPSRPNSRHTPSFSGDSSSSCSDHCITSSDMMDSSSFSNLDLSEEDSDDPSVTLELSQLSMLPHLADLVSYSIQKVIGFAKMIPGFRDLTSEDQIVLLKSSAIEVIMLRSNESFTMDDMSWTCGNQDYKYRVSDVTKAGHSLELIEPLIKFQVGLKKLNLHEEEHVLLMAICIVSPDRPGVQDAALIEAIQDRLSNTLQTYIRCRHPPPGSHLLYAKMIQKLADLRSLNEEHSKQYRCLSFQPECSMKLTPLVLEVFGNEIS
#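 FP read-out; VDR + SRC2-3 coactivator peptide; 23 nl compound by pintool; 2 h RT incubation; reagents held at 4 deg C, protected from light.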
# Sfp inh: blocks B. subtilis Sfp PPTase activity; Q9F4F7; 310,000 tested, 3.5% active; AID 1490; Potency, µM, for inactives: largest response in the series, negative = inhibition, actives largely listed as inhibitors; Biochemical Sfp PPTase activity, qHTS;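 also: the enzyme is Sfp with the accession as filed and its product quenches rhodamine fluorescence; potency is read from the fitted curve at half-maximal effect; 0% = enzyme reaction without inhibitor and -100% = no enzyme wells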
#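 Buffer: 50 mM Hepes-Na pH 7.6, 10 mM MgCl2, 0.01% Nonidet P-40, 0.01% BSA. Enzyme 15 nM, pre-exposed to compound 15 min; substrates then added and fluorescence change tracked over 30 min.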
# CCT chaperon mod: cytosolic chaperonin activity modulation | purified chaperonin ATPase assay, HTRF ADP detection, 30 min | activity change, % (concentration not given with the values), hits read low | 360,000 tested, 0.3% active; in the data active = activity change below about -30%
#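 TRiC at 40 or 20 nM final (batch-dependent) in 30 mM Tris pH 7.4, 100 mM KCl, 5 mM MgCl2, 1 mM DTT, with compound at single 76 uM and 10 uM ATP, 30 min at 37 deg C. ADP detected by HTRF Transcreener, 665/615 ratio.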
# Mm-Cpn inhibitor: M. maripaludis TRiC chaperonin inhibition. AID 504842. 330,000 tested, 0.031% active. Potency, µM (highest dose often 76.9 µM), for the others: top-dose activity, negative = inhibition, actives largely listed as inhibitors. purified Mm-Cpn ATPase, ADP Transcreener TR-FRET; also: potency is read from the fitted curve at half-maximal effect; nearly all actives have a fitted effect of over 80% in size
#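 TR-FRET (320 nm excitation; 590 and 665 nm emission) reports ADP made from 10 uM ATP by 25 nM enzyme; compounds were preincubated 10 min, reaction run 30 min, both at 37°C.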
# Starred values were filed as active, the others as inactive; u = inconclusive; x = no result shown; [ ] = dose if it differs, or a comment. Unless noted, calls follow the shape of the dose curve; as a rule, active = well fitted curve in the direction sought with a large enough effect; inconclusive = small, poorly fitted or top-dose-only effect, or another doubt; inactive = no such curve, though single readings can be large; an effect the other way counts as inactive or inconclusive. Unless noted, % is scaled to controls: 0 for no effect and ±100 for the full control effect.
SMILES,PLK1 PBD block,G9a inh,VDR inhibitor,Sfp inh,CCT chaperon mod,Mm-Cpn inhibitor
CN1CCN(/C=N/C2=C(C#N)C(c3ccccc3)C3=C(CC(C)(C)CC3=O)O2)CC1 (stereo not drawn),-13.1%,-12.0%,-7.5%,23.4%,-34.3*,0.2%
CCOc1ccccc1CNC(=O)c1ccc(NC(=O)N2CCSc3ncccc32)cc1,x,-5.0%[59 µM],10.3%,x,x,x
COc1cc2[nH]c(=S)n(Cc3ccc(C)cc3)c(=O)c2cc1OC,-12.4%,70.0%[59 µM],-27.6%,56.2µM*,-2.5,0.5%
Cc1ccc(C(C)NC(=O)c2cccnc2)cc1 (stereo not drawn),-7.3%,x,1.7%,x,1.1,x
COc1ccc(OCc2nnc(SC(C)C(=O)Nc3ccc(N4CCOCC4)cc3)n2C)cc1 (stereo not drawn),-4.6%,x,-11.3%,x,3.6,x
Cc1nn2c(=O)cc(COC(=O)COc3ccccc3C)nc2s1,x,6.0%[59 µM],1.0%,x,x,x
COc1ccc(-c2nc(NC(=O)CSCCO)sc2C)cc1,0.3%,u,13.7%,6.5%,-56.0*,-1.6%
Cc1cc2c(nc1C)CCCCN2C[C@H](C)O/N=C1/[C@H]2O[C@@H]2[C@@H](O)[C@H]2[C@H]1CCn1c(=O)n(-c3ccccc3)c(=O)n12,x,x,x,-0.6%,x,x
CC1=C(C)NC(=S)SC1,26.7µM*,u,-15.1%,u,0.6,-4.8%
Cc1ccc(CC(=O)NCc2ccc(Cl)cc2)cc1,15µM*,-9.4%,u,11.1%,0.5,-0.4%
O=C1NCC(c2ccccc2)C1C(=O)N/N=C\c1ccc(-c2cccc(Cl)c2Cl)o1 (stereo not drawn),-4.5%,12.6µM*,1.1%,-28.9%,0.3,-2.0%
COc1ccc(-n2c(SCc3ccccc3F)nc3c([nH]c4ccccc43)c2=O)cc1OC,x,11.4%[59 µM],-8.9%,x,x,x
O=C(Cc1cccc(F)c1)N1CCOCC1,21.2µM*,x,-10.0%,x,-1.9,x
COc1cc(NC(=O)CC(C)S(=O)(=O)c2ccc3c(c2)CCN3C(C)=O)cc(OC)c1OC (stereo not drawn),x,11.2µM*,4.7%,x,x,x
C[N+]1(CC(=O)NNc2c3ccccc3nc3ccccc23)CCOCC1,x,50.1µM*,x,3.1%,x,-5.4%
O=C1C(=Cc2ccco2)CCC1=Cc1ccco1,u,x,u,x,0.3,x
COc1ccc(C)cc1NC(=O)COCc1cc(-c2ccc(F)cc2)on1,x,30.1%[59 µM],-6.6%,x,x,x
O=[N+]([O-])c1cc2c(c(CSc3ncccn3)c1)OCOC2,-6.9%,-2.1%,-4.5%,19.0%,-3.2,0.3%
Cc1cc(N2C(=O)c3ccc(C(=O)Nc4ccc(O)cc4C(=O)O)cc3C2=O)no1,-8.6%,50.1µM*,-12.9%,24.1%,-0.1,0.5%
O=C(O)CCCN1C(=O)/C(=C\C(Cl)=C\c2ccccc2)SC1=S,10.6µM*,14.1µM*,135.2%,-28.4%,-2.6,-0.2%
O=C(c1ccc(OC2CCN(Cc3ccc(F)cc3)CC2)cc1)N1CCCC1,-11.1%,-2.5%,-10.2%,7.9%,-2.1,3.8%
COc1ccc(C(=O)NC(=S)NNC(=O)COc2ccccc2)cc1,u,x,-16.2%,-10.7%,0.5,-2.2%
Cn1c(SCC(=O)NC(c2ccccc2)c2ccccc2)nnc1-c1cccs1,26.7µM*,-35.3%[12.7 µM],u,-3.3%,0.2,0.4%
CCc1ccc(C2C(C#N)=C(N)OC3=C2C(=O)CCC3)s1 (stereo not drawn),u,-22.1%,-7.9%,-9.3%,0.6,-1.1%
CCOc1ccccc1CN(CCc1ccc2c(c1)OCO2)Cc1cccc(OC)c1OC,x,2.51µM*,4.7%,x,x,x
SMILES,PLK1 PBD block,G9a inh,VDR inhibitor,Sfp inh,CCT chaperon mod,Mm-Cpn inhibitor
CCc1nnc(N/N=C/c2ccccc2F)n1N,-0.7%,u,-6.9%,50.1µM*,2.5,1.0%
COc1ccc(OC)c(CCNC(=O)CCCn2c(=O)c3cccn3c3ccccc32)c1,x,-1.9%[59 µM],7.8%,x,x,x
COc1cc(OC)cc(C(=O)N2CCN(C3CCC(C)CC3)CC2)c1 (stereo not drawn),3.3%,x,24.8%,x,2.4,x
O=C(Nc1ccccc1N1CCN(C(=O)c2ccc(Cl)cc2)CC1)c1cccc(F)c1,-18.0%,19.3%,6.7%,5.2%,-1.1,0.2%
O=C(COc1cccc2ccccc12)NNC(=O)Nc1ccccc1,-8.4%,u,-11.1%,12.4%,0.4,-4.1%
N#CC1=C(N)SC(N)=C(C#N)C1c1ccc([N+](=O)[O-])cc1,9.47µM*,8.91µM*,79.4µM*,5.01µM*,0.1,-2.4%
CCCN(CCC)CCNC(=O)c1cc2c(=O)n(C)c3ccccc3c2n1C,18.9µM*,u,-27.6%,12.0%,0.0,-1.4%
Cc1ccc(S(=O)(=O)c2nnn3c2nc(NC(C)c2ccccc2)c2sccc23)cc1 (stereo not drawn),x,3.4%[59 µM],14.3%,x,x,x
Nn1c(-c2ccccc2Cl)nnc1-c1ccccc1Cl,-8.1%,3.55µM*,-2.3%,15.9%,0.8,-2.6%
Oc1ccc(CN2CCCCC2)c2cccnc12,-12.5%,u,-6.6%,17.9%,-3.2,-0.2%
O=C(c1cccnc1)N1CCN(Cc2cccc(F)c2)CC1,-3.3%,3.16µM*,-2.0%,79.4µM*,1.3,-1.7%
CC(C)OC(=O)c1cc2c(ccn2C)n1CC(=O)N1CCC(Cc2ccccc2)CC1,-17.5%,44.7µM*,-7.6%,-7.6%,0.6,0.7%
O=C(Nc1ccncc1)c1cccc(S(=O)(=O)N2CCOCC2)c1,-8.4%,18.4%[2.33 µM],-6.5%,x,-6.5,1.1%
CC(Oc1ccc(O)cc1)(P(=O)(O)O)P(=O)(O)O,x,x,-0.7%,-7.7%,x,x
CCOC(=O)C(=NC1CCS(=O)(=O)C1)NNc1cc(Cl)ccc1Cl (stereo not drawn),2.9%,u,u,-5.8%,-3.1,1.7%
CCn1c(SCC(=O)NC(=O)NC(C)(C)C)nc2ccccc21,9.47µM*,-5.0%,u,2.6%,-0.3,-0.4%
CCOc1ccc(CC(=O)Nc2cccc(-c3nc4cccnc4s3)c2C)cc1,x,-35.4%[59 µM],11.0%,x,x,x
Cc1cc(S(=O)(=O)N(Cc2ccccc2)Cc2ccc(N(C)C)cc2)ccc1-n1cnnn1,-5.6%,8.91µM*,5.6%,-4.1%,-1.5,0.8%
COc1ccc(CCNCC(=O)Nc2ccc(C)c(S(=O)(=O)N(C)C)c2)cc1OC,-12.9%,22.4µM*,-7.5%,u,-1.1,-3.5%
